Tgondii IFNg = blocks Toxoplasma gondii growth in the presence of IFN-gamma. Toxoplasma gondii growth in IFN-gamma-treated host cells; active compounds read low. activity change, negative = inhibition, % (test concentration not listed). 69,000 tested, 3.8% active; in the data active = activity change below about -70%, passing the limit was not always enough;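 note: host cells are HeLa cells infected with Toxoplasma gondii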
* marks the source's active call; other numbers are inactive results; i = inactive; ! = not confirmed by another sample. The entries come from a sample that favours hits as a whole.

SMILES	Tgondii IFNg
Cc1ccccc1-c1nc(Cn2cnc3nc4c(cc3c2=O)CC(C)CC4)c(C)o1 (stereo not given)	9
Cc1ccc(-c2coc(-c3ccc(NC(=O)Nc4ccc(C)c(C)c4)cc3)n2)cc1	20
O=C(Nc1ccccc1Cl)c1c(O)c2cccnc2n(-c2cccc(F)c2)c1=O	-87*
C=CC(=O)Nc1cccc(Sc2nc(Nc3ccc(N4CCN(C)CC4)cc3)ncc2Cl)c1	-82*
Cc1nc2n(Cc3ccccc3)c3ccccc3n2c1C(=S)Nc1ccccc1	-114*
C[C@H](CO)N1C[C@H](C)[C@H](CN(C)S(=O)(=O)c2cccc(F)c2)Oc2ncc(C#CC3(O)CCCC3)cc2C1=O	60
COc1ccc(OC)c(Nc2ncnc3ccc(Br)cc23)c1	-47
CC(=O)Nc1ccc(S(=O)(=O)N2CCC3(CC2)Nc2ccc(C)c(C)c2-n2cccc23)cc1	-9
Clc1ccccc1CSc1nc2ccccc2[nH]1	-37
Cc1ccc(CCC(=O)Nc2ccc(S(=O)(=O)Nc3onc(C)c3C)cc2)cc1	1
O=C(CCc1ccccc1)Nc1ccccc1C(F)(F)F	30
COc1ccccc1-c1nc(Cn2ccn3nc(-c4ccccc4)cc3c2=O)c(C)o1	45
CC(C)C1CN(C(=O)c2n[nH]c3c2CCC3)CCCN1CC1CC1 (stereo not given)	8
Cc1noc(C)c1CN(C)Cc1ccc2cccc(O)c2n1	7
Cc1cc(NC(=O)Cn2ncc3c(N4CCCC4)ncnc32)ccc1Br	-29
CC(C)(C)c1cc(-c2cc(C(C)(C)C)c(O)c(C(C)(C)C)c2)cc(C(C)(C)C)c1O	14
Cc1ccc(CN2CC[C@@H]3[C@H]2CCN3c2nncs2)o1	-25
Cc1onc(C(C)C)c1C(=O)NCCn1ncc(-c2cnccn2)c1-c1cccs1	-1
COc1ccccc1-c1nc(Cn2nnc(C(=O)Nc3cc(Cl)ccc3C)c2C)c(C)o1	12
Cc1onc(-c2ccccc2)c1NC(=O)Nc1ccc(-n2ccc(C(F)(F)F)n2)cc1	-13
Cc1cccc(CN2CCO[C@H]3CN(C(=O)N(C)C)CC[C@@H]3C2=O)c1	40
CCCc1cc(C(=O)N2CCc3cc(OC)c(OC)cc3C2)n[nH]1	5
COc1ccc(-c2csc(C(N)=O)c2)cn1	-20
CN1C(=O)CCc2cc(NS(=O)(=O)c3ccc(Br)s3)ccc21	-97*
COc1cc(OC(C)=O)c(-c2cc(OC(C)=O)c(OC)cc2OC(C)=O)cc1OC(C)=O	104
SMILES	Tgondii IFNg
C=CC1CN2CCC1CC2[C@@H](O)c1ccnc2ccc(OC)cc12 (stereo not given in full)	-60
FC(F)(F)c1ccc2nc(SCc3cc(Cl)cc4c3OCOC4)[nH]c2c1	-81*
C=CCn1c(=O)c(C(=O)Nc2ccc(CC)cc2)c(O)c2ccccc21	-20
Cn1ccc2c(-c3cc(N4CCCCC4)ncn3)ccnc21	24
Cc1nn(Cc2nc(-c3ccc(NC(=O)c4ccc(C#N)cc4)cc3)oc2C)c(C)c1C	184
Cc1nc(-c2cccc(F)c2)sc1CCNC(=O)C(=O)Nc1ccc2c(c1)OCCO2	-34
COc1ccc(-c2cc(-c3ccccc3)nc(N)c2C#N)cc1OC	19
C[C@@H]1CCCCO[C@@H](CN(C)Cc2ccc(Cl)c(Cl)c2)[C@@H](C)CN([C@@H](C)CO)C(=O)c2cc(NS(=O)(=O)c3cccs3)ccc2O1	278
CNCCC=C1c2ccccc2CCc2ccccc21	-88*!
Cc1ncc(-c2ccncc2C)c(C2CCC(CNC(=O)c3oc(C)nc3C)CC2)n1 (stereo not given)	-32
COc1ccc(-c2nc(CN3CCN4C(=O)CNC(=O)C4C3)c(C)o2)c(F)c1 (stereo not given)	-8
Cc1cccc(CN2CCc3onc(CN(C)C)c3C2)n1	-2
CN(C)CC1(O)CCN(C(=O)c2cc(-c3cccs3)n(C)n2)C1 (stereo not given)	2
CC(C)(C)c1cc(-c2csc(-c3ccc(Cl)cc3)n2)cc(C(C)(C)C)c1O	58
CCCCOc1ccc(C(=O)NCCc2sc(-c3ccc(Cl)cc3)nc2C)cc1	-74*
CC[C@H](C)[C@@H]([C@@H](CC(=O)N1CCC[C@H]1[C@H](OC)[C@@H](C)C(=O)N[C@@H](Cc1ccccc1)c1nccs1)OC)N(C)C(=O)[C@@H](NC(=O)[C@H](C(C)C)N(C)C)C(C)C	-84*
Cc1nnnn1-c1cccc(C(=O)NCCc2cn(C)c3ccc(F)cc23)c1	-20
COc1cncc(C(=O)Nc2ccc(C)c(F)c2)c1	-15
CCN(CC)CCN1CCO[C@H]2[C@H]1CC[C@H]2OCC1CCOCC1	-28
Cc1occc1C(=O)N1CCC2(CCC2NC(=O)c2ccn(C)c2)CC1 (stereo not given)	-70
NC(=O)CN1CCOCCOCCN(CC(N)=O)CCOCC1	-71*
Cn1cc(CC(=O)NCc2cnn3ccccc23)c2ccccc21	42
O=C(Cn1ncc2c(N3CCOCC3)ncnc21)NCc1ccccc1Cl	74
COc1ccc(CN2CCN(C(=O)c3ncc[nH]3)CC2=O)cc1	5
Fc1cccc(-c2nc(CNc3ncc(Cl)cn3)[nH]c2-c2ccccn2)c1	-68
SMILES	Tgondii IFNg
COc1ccccc1CNC(=O)Cn1c(=O)ccc2cc(S(=O)(=O)N3CCC(C)CC3)ccc21	-33
O=C(c1cccc(C(F)(F)F)c1)N1CCn2cnc(COc3cccnc3)c2C1	-11
O=C(NCC(c1cccnc1)c1c[nH]c2ccccc12)Nc1ccc(Br)cc1F (stereo not given)	-116*
Cc1ccc(N2CCCC2=O)cc1S(=O)(=O)Nc1ccc2c(c1)CC(=O)N2	49
Cc1ccc(-c2coc(-c3ccc(NC(=O)Nc4ccc(F)cc4)cc3)n2)cc1	29
CN(C)CCNC(=O)c1cc2cc(S(=O)(=O)N(C)C)ccc2n1Cc1ccncc1	40
Cc1csc(-c2sc3ccccc3c2O)n1	-28
O=C(CCc1ccc(O)cc1)c1c(O)cc(O)cc1O[C@@H]1O[C@H](CO)[C@@H](O)[C@H](O)[C@@H]1O	3
Cc1cccc(-c2nnc(-c3nc(NCCc4c(C)noc4C)c4ccccc4n3)o2)c1	-17
Cc1ccc(NC(=O)CN2C(=O)CCc3cc(S(=O)(=O)N4CCCC4)ccc32)cc1	38
CCc1ccc(CNCC2COCc3c(C)nnn3C2)cc1 (stereo not given)	-49
Cc1nnnn1-c1ccc(CC(=O)N2CCc3c([nH]c4ccccc34)C2C)cc1 (stereo not given)	-5
O=C(Nc1ccc(F)cc1)Nc1ccc(-c2nc(-c3cccc(Br)c3)co2)cc1	-14
CN(C)S(=O)(=O)c1ccc2c(c1)cc(C(=O)NC1CCCCCC1)n2Cc1ccncc1	51
COc1cc2c(cc1OC)CN(CCc1ccc(NC(=O)c3cccc4c(=O)c5cccc(OC)c5[nH]c34)cc1)CC2	-84*
Cc1onc(C(C)C)c1C(=O)N1CCC(c2cc(C(F)(F)F)c3c(N)[nH]nc3n2)CC1	-75*
COc1ccccc1NC(=O)NCCN1CCCC1	-53
CC(C)Oc1ccc(CNC(=O)c2nc(N3CCOCC3)c3ccccc3n2)cc1	-79*
CC(C)OC(=O)[C@@H]1CCN(C(=O)c2cscn2)[C@@H]1c1ccc(F)cc1	-3
O=C(CCc1ccccc1)N1CCC2(CC1)Nc1cc(F)ccc1-n1cccc12	45
Cc1ccc(NC(=O)C(=O)NCCc2sc(-c3ccc(C)cc3)nc2C)cc1	181
Cc1ccccc1-c1ncc(CN(C)Cc2cccc3ncccc23)cn1	-89*
O=C(Nc1cccc(-n2cnnn2)c1)c1ccccc1	2
Cn1c(=O)c2c(nc(SCC(=O)Nc3nc(-c4cccs4)cs3)n2C)n(C)c1=O	-103*
O=C(CCN1Cc2ccccc2C1=O)Nc1cnn(Cc2ccc(F)cc2)c1	-15
